Only a selection was taken, and hits are over-represented in it overall.
Pf Dd2 growth: inhibitors of Plasmodium falciparum Dd2 growth | P. falciparum Dd2 growth, SYBR Green, 72 h | Potency, µM (series often up to 28.9 µM), for the others: at the highest dose activity, negative = inhibition, most hits filed as inhibitors | 4.3% of 120,000 active | AID 1347417; active means well fitted inhibition curve with a large enough effect;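 further: plate controls were DMSO vehicle for no effect and reference drug for full effect; nearly all actives have a fitted effect of over 65% in size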
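Infected erythrocytes (Dd2, 0.3% parasitemia, 2.5% hematocrit final) are added to compound in RPMI-1640/Albumax II medium, grown 72 h at 37C in low oxygen, then lysed with saponin/Triton-X containing SYBR Green and read by fluorescence.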
* hit, by the source's call; i = inactive; [ ] = another dose, or the depositor's remark. Potency means the concentration at half of the fitted maximal effect.

SMILES	Pf Dd2 growth
O=C(Nc1ccccc1)N1CCC(Oc2ncccc2C(=O)N2CCOCC2)C1 (centres undefined)	16%
COc1ccc([S+](=O)([O-])c2nnn3c2nc(NCCCOC(C)C)c2ccccc23)cc1	-14%
CN1C(=O)COC[C@@H]1[C@H](O)c1ccc(NC(=O)c2cnccn2)cc1	-16%[44.1 µM]
CC(C)c1ccc(N2C(=O)CSC23C(=O)N(Cc2cccc(F)c2)c2ccccc23)cc1 (centres undefined)	-13%
COc1cccc(-c2cnc([C@@H]3COCCN3Cc3ccccc3)[nH]2)c1	11µM*
COc1ccc2c(c1)C(C[C@H]1CN(C(=O)C3CCC3)CC[C@H]1CC(=O)O)=NCC2	i
COC[C@H]1C[C@@H](NC2CCN(C)CC2)[C@H](O)[C@@H]1O	16%[44.1 µM]
Cc1ccc(CNC(=O)CN2C(=O)NC3(CCCCC3)C2=O)cc1	-2%
O=C(c1ccc(C(F)(F)F)cc1)N1CCC(N2CCCS2(=O)=O)CC1	8%
COc1cc2c(cc1OC1CCCC1)NC(=O)C21CCN(c2cc(NC3CC3)ncn2)CC1	-23%
C[S+](=O)([O-])N1Cc2ccccc2CC2(CCN(CC3CCNC3)CC2)C1 (centres undefined)	16%
COc1cccc(CN2CCc3c(cc(C(=O)Nc4cc(OC)cc(OC)c4)n3C)C2)c1	8.9µM*
CC(C)(C)OC(=O)N1CCC(c2c(C(=O)NCc3ccccc3)cnn2-c2ccccc2)CC1	i
Cc1cc(C)nc(CNC2CCN(c3nc(C)nc4sccc34)CC2)n1	-8%
COc1ccc(CN2CCc3nc(C4CC4)nc(-c4ccc(O)cc4)c3CC2)cc1	4µM*
COc1ccc(-c2cc([C@H]3CN4CC[C@H]3C[C@@H]4COC(=O)NC(C)C)n(C)n2)cc1OC	i
COc1ccc2[nH]c(C(=O)N(CC3CC3)CC3CCCO3)c(C)c2c1 (centres undefined)	-5%
CCN1CCCCC12Cc1ccccc1CN(C(=O)Cc1ccc(OC)cc1)C2 (centres undefined)	11µM*
Cc1c(Cl)cccc1-n1ncc(C(=O)NC2CCCCC2)c1C1CCN(C(=O)OC(C)(C)C)CC1	i
O=C(c1cc[nH]c(=O)c1)N1C[C@@H](COCC2CC2)[C@H](c2ccccn2)C1	9%
Cc1ccc(NC(=O)c2c(C)oc3ccc(O)c(CN4CCCCCC4)c23)cc1	0.63µM*
CC(C)CC(=O)NCCC1CCN(C(=O)Nc2ccccc2)CC1	-13%
C#C[C@H]1CN2CC[C@H]1C[C@@H]2CNS(=O)(=O)c1ccc(NC(C)=O)cc1	-6%[44.1 µM]
COc1ccc(NC(=O)N(C)CC2CCOCC2)cc1Cl	-17%
COCC1CN(C(C)=O)CC12CCN(C(=O)CN1CCCCCC1)CC2 (centres undefined)	i
SMILES	Pf Dd2 growth
Cc1cccc(CN2CCCC(COc3ccccc3C(=O)N3CCOCC3)C2)c1 (centres undefined)	0%
Cc1ccc(C(C)NC(=O)CNC23CC4CC(CC(C4)C2)C3)cc1 (centres undefined)	6.3µM*
O=C(Cn1ccn2nc(-c3ccc(F)cc3)c(CO)c2c1=O)Nc1ccccc1	-9%
CC(C)(C)OC(=O)N1CCC(c2c(C(=O)NC3CCCCC3)cnn2-c2cccc(Cl)c2)CC1	8.9µM*
COc1ccc(-c2nn(-c3ccccc3C)cc2CN2CCN(C)C(=O)[C@@H]2C)cc1F	i
N#Cc1cccc(C(=O)N2CCOCCNC(=O)[C@@H]3CCC[C@@H]32)c1	25%
COCCNc1sc(S(=O)(=O)c2ccc(C)cc2)nc1S(=O)(=O)c1ccc(C)cc1	-16%
O=C(c1ccc[nH]c1=O)N1CCC2(CC1)NC(=O)N(Cc1ccc(Cl)cc1)C2=O	13%
Cn1cc(CNCC2(COc3ccc(C(F)(F)F)cn3)C[C@@H](O)[C@@H](O)C2)cn1 (some centres undefined)	i
CCc1nc(-c2c3n(c(=O)n(CC(=O)Nc4c(C)cccc4C)c2=O)CCCCC3)no1	i
O=C(O)c1cccc(-c2cc(C(F)(F)F)ccc2Cl)c1	4%
COc1cc2c(cc1OC1CCCC1)NC(=O)C21CCN(c2ccnc(C)n2)CC1	13µM*
O=C(O)C[C@@H]1CCN(C(=O)Nc2ccccc2)C[C@@H]1CCN1CCC(n2c(=O)[nH]c3ccccc32)CC1	10%
COc1cc2c(cc1OCc1ccc(Cl)cc1)N(Cc1ccccc1)CC21CCN(C(C)=O)CC1	i
O=C1CC2(CCN(C(=O)c3ccccc3)CC2)Oc2cc(Cl)ccc21	-63%
Cc1noc(C)c1[S+](=O)([O-])N1CCC2(CC1)OCCN(Cc1ccccc1)C2=O	i
O=C(NCCn1cc(SCc2ccccc2)c2ccccc21)c1cccs1	i
CCN1CC(CN(C)Cc2nc(Cc3cccc(F)c3)no2)CC1=O (centres undefined)	3%
NCCc1cccc(CN2CCCC(COc3ccccc3F)C2)c1 (centres undefined)	2µM*
CCOc1ccc(CN2CCN(c3ncnc4sc5c(c34)CC(C)CC5)CC2)cc1 (centres undefined)	25%
Cc1cn2nc(C(=O)NCCCc3ccccc3)cc2c(=O)[nH]1	7.9µM*
O=C(c1cccnc1OC1CCN(Cc2ccccn2)C1)N1CCOCC1 (centres undefined)	i
CC1=C[C@@H](CNC(=O)CC2(CC(=O)O)CCCC2)[C@H](C(C)C)C[C@H]1Cc1nc2ccccc2n1C	i
CCOc1cc(=O)n2c(c1C(=O)NCC1CCCO1)CCCCC2 (centres undefined)	-7%
CN1C(=O)C(CC(=O)NCC2CCN(Cc3cccc(F)c3)CC2)=C2CCCCC21 (centres undefined)	i
CC(=O)N1CCOc2cc(S(=O)(=O)NC(C)c3ccccc3)c(Cl)cc21 (centres undefined)	3%
CC[C@H]1CN(S(=O)(=O)c2ccccc2)CC[C@H]1CC(=O)N1CCOCC1	i

Screening results (PubChem)
